# VACV mCherry inh: vaccinia inhibition (mCherry reporter). Vaccinia virus mCherry reporter infection, fluorescence. Potency, µM (titrated, usually from 36.5 µM), for the others: at the highest dose activity change, negative = inhibition, hits mostly inhibitors. 0.63% of 310,000 active. AID 720579; calls by dose curve; tested in A549 cells; further: on the % scale 0 is the no-effect control and ±100 the full control effect; nearly all actives have a fitted effect of over 35% in size
# Pf growth 96h: P. falciparum growth inhibition at 96 hour, primary screen for plastid delayed-death inhibitors; 6.9% of 320,000 active; P. falciparum luciferase reporter growth, 96 h; Potency, µM (series often up to 28.7 µM), for the others: at the highest dose activity change, negative = inhibition, usual class: inhibitors; further: on the % scale 0 is the no-effect control and ±100 the full control effect
#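 P. falciparum expressing integrated firefly luciferase, in erythrocytes at 2% hematocrit, 0.05% parasitemia, incubated with compounds 96 h at 37 C, 5% CO2. Growth inhibition read as loss of luminescence; two-generation exposure targets delayed-death apicoplast inhibitors.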
# HCV inh: blocks hepatitis C virus; Huh7.5.1 HCVcc-Cre infection, luciferase reporter, 44 h; Potency, µM (series often up to 41.8 µM), without a hit: at the top dose activity change, negative = inhibition, most hits filed as inhibitors; 3.4% of 340,000 active; further: on the % scale 0 is the no-effect control and ±100 the full control effect
#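 Whole-lifecycle infectious HCVcc-Cre system; cells 1,000/well, compound then virus (~0.5 moi) added 4 h after plating, 44 h culture. Luciferase read 15 sec following 15 min substrate incubation, room temp.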
# VACV Venus inh: inhibitors of vaccinia virus (Venus reporter). Vaccinia virus Venus reporter expression, fluorescence. Potency, µM (highest dose often 36.5 µM), inactives show at the highest dose activity change, negative = inhibition, hits mostly inhibitors. 0.46% of 330,000 active. AID 720580; calls by dose curve; tested in A549 cells; further: on the % scale 0 is the no-effect control and ±100 the full control effect; nearly all actives have a fitted effect of over 30% in size
# Pf growth 48h: P. falciparum growth inhibition at 48 hours (one generation); P. falciparum luciferase growth in erythrocytes, 48 h; Potency, µM (titrated, usually from 28.7 µM), without a hit: at the top dose activity change, negative = inhibition, most hits filed as inhibitors; 5.9% of 310,000 active; AID 504832; further: on the % scale 0 is the no-effect control and ±100 the full control effect
#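 Luciferase-expressing parasites in RBCs, 2% Hct / 0.1% parasitemia final; RPMI 1640 + 0.5% Albumax; 37 C, 5% CO2, one generation; luminescence read-out, lower signal = inhibition.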
# NS1 function inh: blocks influenza NS1 protein function | Potency, µM (top dose mostly 46.1 µM), without a hit: at the highest dose activity, positive = more growth | AID 2326 | 0.4% of 270,000 active; calls by dose curve; further: actives are rising curves; nearly all actives have a fitted effect of over 50% in size
#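 Growth recovery, yeast-based: influenza A NS1 expressed in S. cerevisiae causes slow growth, and suppressors are detected by OD600. The parent strain without NS1 is used as positive control.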
# * hit, by the source's call; i = inactive; ? = inconclusive; nt = no result given; [ ] = remark or other dose. An excerpt weighted towards active compounds, which were near 11% of everything screened. Unless noted, the call rests on the fitted dose curve; in most records, active means well fitted inhibition curve with a large enough effect; inconclusive means small, poorly fitted or top-dose-only effect, or another doubt; inactive means no such curve, though single readings can be large or run the other way. Potency means the concentration at half of the fitted maximal effect.
SMILES,VACV mCherry inh,Pf growth 96h,HCV inh,VACV Venus inh,Pf growth 48h,NS1 function inh
O=C(Cc1ccccc1[N+](=O)[O-])N1CCc2ccccc2C1,-5.8%,1.17µM*,1.4%,3.0%,0.0%,-4.8%
O=C1c2ccccc2NC2CCCCC12 (configuration not stated),-12.1%,2.9%,-22.7%,-14.0%,1.85µM*,-111.9%
CC1CCCCC1NC(=O)c1c(O)nc2ccccn2c1=O (configuration not stated),i,5.22µM*,15.0%,-10.9%,5.22µM*,nt
COc1cccc(C(C(=O)NCc2ccccc2)N(C(=O)Cn2nnc3ccccc32)c2cccc(C(C)=O)c2)c1 (configuration not stated),-15.0%,nt,nt,-10.0%,nt,nt
CCC1Oc2ccc(C)cc2N(CC(=O)NCc2ccccc2OC)C1=O (configuration not stated),nt,12.1%,-2.8%,nt,?,-2.7%
COc1cc(C(=O)N(C)C2CCCN(Cc3ccccc3F)C2)cc(OC)c1OC (configuration not stated),-14.8%,?,1.1%,-5.5%,-15.8%,18.9%
COc1ccc(-c2nnc(SCC(=O)N(Cc3ccccc3)C(C)(C)C)o2)cc1OC,nt,nt,?,nt,11.7µM*,-64.5%
Cc1ccccc1-c1cc(C(=O)NCc2ccco2)nn1CC1CC(c2cccc([N+](=O)[O-])c2)=NO1 (configuration not stated),-16.8%,nt,?,-27.9%,nt,nt
CN(C)c1ccc(C(=O)OCC(=O)NCC2CCCO2)cc1 (configuration not stated),nt,6.8%,-0.9%,nt,nt,0.2%
O=C(Nc1ccncc1)Nc1cccc(Cl)c1,nt,-1.7%,-10.5%,nt,1.47µM*,-11.9%
CCOC(=O)/C(C#N)=N/Nc1ccc(S(=O)(=O)N2CCc3ccccc32)cc1,-19.8%,11.7µM*,?,?,13.1µM*,9.6%
Cc1ccc(OCCCn2c(CO)nc3ccccc32)cc1,nt,6.8%,2.1%,-22.2%,64.8%,-22.2%
O=C(Nc1ccc2ccccc2c1)c1cnccn1,nt,0.0%,8.0%,nt,223.1%,-9.6%
Cc1ccc(OCCN2CCCC2)cc1,nt,-2.6%,?,nt,-14.6%,-10.8%
C=C(C)c1cccc(C(C)(C)NC(=O)Nc2cccnc2)c1,i,4.65µM*,-7.5%,-17.3%,?,1.0%
CC12COC3(C(=O)NCCc4ccccc4)CC1CCC32C (configuration not stated),-23.1%,0.0029µM*,-13.0%,-17.3%,17.1%,-5.0%
Cc1cc(N2CCCCC2)n2ncc(-c3ccccc3)c2n1,-7.7%,1.3%[5.75 µM],10µM*,-19.0%,14.2%,-87.6%
CC(=O)Nc1ccc(C(=O)CSc2ncn(-c3ccccc3)n2)cc1,i,13.1µM*,?,-11.2%,33.2%,1.5%
O=C1C(=O)N(CCS(=O)(=O)c2ccccc2)c2ccc(F)cc21,nt,9.28µM*,4.6%,nt,?,2.0%
CN(C)c1cccc(C(=O)NNC(=S)NC2CCCC2)c1,nt,-21.6%,-8.4%,nt,106.0%,-8.1%
O=S1(=O)CCS(=O)(=O)C1c1ccccc1,11.2µM*,nt,24.2%,?,nt,nt
Cc1ccc(S(=O)(=O)N2CCN(C(=O)c3cc(=O)[nH]c4ccccc34)CC2)c(C)c1,nt,?,14.1µM*,nt,?,-4.7%
COc1ccc(NC(C)C(=O)Nc2ccc(C(C)(C)C)cc2)cc1Cl (configuration not stated),-22.1%,nt,?,-17.7%,?,10.1%
CC1(C)Cc2c(C#N)c(SCCOc3ccccc3)nc(N3CCOCC3)c2CO1,-14.3%,8.28µM*,?,-13.6%,11.7µM*,-6.1%
Cc1ccc(S(=O)(=O)N(C)C)cc1NC(=O)C(C)NC(C)c1cccs1 (configuration not stated),-27.6%,-2.2%,7.0%,-13.5%,-11.5%,13.3%
O=C(Nc1cccnc1)c1cccnc1Cl,nt,29.1%,8.3%,nt,8.9%,-8.3%
Cc1cnc(C)c(Nc2nc(C(N)Cc3ccc(C(F)(F)F)cc3)cs2)n1 (configuration not stated),11.2µM*,nt,nt,?,nt,nt
Cc1ccc(C(=O)NCC(=O)N2CCN(c3ncccn3)CC2)s1,nt,-1.1%,-2.4%,nt,nt,5.0%
O=S(=O)(c1ccccc1)N1CCN(S(=O)(=O)c2ccccc2)c2ccccc21,?,nt,-14.2%,-18.1%,nt,0.0%

# Assay outcomes deposited in PubChem BioAssay by National Center for Advancing Translational Sciences (NCATS).
